Test results from publication PMC4336329 (PLoS ONE, 2015).
Out of some 310,000 compounds screened, about 14,000 (4.5%) showed an effect of 50% or more. Effects have a minus sign here. Many of the other results were omitted from the sample, so strong results are more common in it than they were.

biological target: human ether-à-go-go-related gene (hERG) potassium channel (human, UniProt Q12809); assay: primary screen, population patch clamp on CHO cells stably expressing hERG; higher = less effect of the substance
Sequence (Q12809 whole entry, looked up): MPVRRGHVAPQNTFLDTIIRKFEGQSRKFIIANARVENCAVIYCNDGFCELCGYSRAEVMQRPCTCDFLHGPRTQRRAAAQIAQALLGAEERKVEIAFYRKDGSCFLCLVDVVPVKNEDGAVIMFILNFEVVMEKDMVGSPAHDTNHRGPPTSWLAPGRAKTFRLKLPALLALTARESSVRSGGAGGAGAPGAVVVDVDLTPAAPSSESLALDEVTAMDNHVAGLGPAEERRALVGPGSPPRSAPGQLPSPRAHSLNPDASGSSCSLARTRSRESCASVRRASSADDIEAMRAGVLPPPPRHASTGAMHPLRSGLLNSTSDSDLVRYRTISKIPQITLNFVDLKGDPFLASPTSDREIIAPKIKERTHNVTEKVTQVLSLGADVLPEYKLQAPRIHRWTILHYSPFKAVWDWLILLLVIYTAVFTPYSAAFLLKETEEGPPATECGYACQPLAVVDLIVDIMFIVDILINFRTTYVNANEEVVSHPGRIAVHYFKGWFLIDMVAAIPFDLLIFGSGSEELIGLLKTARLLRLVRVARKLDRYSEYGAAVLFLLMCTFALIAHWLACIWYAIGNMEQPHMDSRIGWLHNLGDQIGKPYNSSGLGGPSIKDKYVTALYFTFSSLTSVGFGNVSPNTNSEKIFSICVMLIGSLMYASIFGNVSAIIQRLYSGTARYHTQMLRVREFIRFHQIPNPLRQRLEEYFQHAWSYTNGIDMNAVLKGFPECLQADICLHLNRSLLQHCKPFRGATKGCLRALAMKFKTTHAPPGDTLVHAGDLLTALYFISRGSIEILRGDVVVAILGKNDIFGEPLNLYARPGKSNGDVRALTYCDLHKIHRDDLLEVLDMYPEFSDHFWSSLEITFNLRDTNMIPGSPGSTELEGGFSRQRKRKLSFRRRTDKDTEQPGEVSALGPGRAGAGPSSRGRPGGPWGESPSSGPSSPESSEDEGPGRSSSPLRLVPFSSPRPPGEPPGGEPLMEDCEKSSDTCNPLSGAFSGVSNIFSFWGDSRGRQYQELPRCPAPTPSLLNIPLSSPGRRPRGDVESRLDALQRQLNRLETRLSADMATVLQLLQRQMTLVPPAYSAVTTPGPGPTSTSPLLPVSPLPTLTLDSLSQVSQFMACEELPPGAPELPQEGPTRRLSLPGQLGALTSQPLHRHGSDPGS
Method: Briefly, Chinese hamster ovary (CHO) cells stably expressing the hERG channel were dislodged from tissue culture flasks and dispensed into PPC plates. […] During the recording, background leak currents were estimated by a 100 ms step to -80 mV from an initial holding potential of -70 mV and subtracted from the subsequent current measurement. The campaign was conducted in two phases using slight differences in recording protocol. In the first phase, the initial voltage pulse used a 100 ms step to -30 mV from a holding potential of -70 mV, a 2 s conditioning step to +25 mV, and a 2 s test step to -30 mV. During the second phase of the screen, the potential during the conditioning step was raised to +45 mV. In both phases of the campaign, a secondary voltage pulse was applied using the same parameters as the second phase initial pulse. The initial and secondary pulses were applied in the absence of compound, and upon application of 1 μM and 10 μM test concentrations. […]
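Also: peak tail current of the secondary pulse compared with the same well before compound.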

Row | SMILES | hERG current change (%, negative = inhibition) at 10uM [%]
1 | COc1ccc(S(=O)(=O)NCc2cccnc2)cc1NC(=O)c1ccc(C)cc1 | -17.6
2 | O=C1C2CCCN2C(=O)N1CCCCN1CCN(c2ccc(F)cc2)CC1 (stereo not drawn) | -43.2
3 | Cc1oc(-c2ccc(-c3ccccc3)cc2)nc1CN(CCO)C(C)C | -44.1
4 | O=C(c1ccc(-c2ccccc2)cc1)N1CCN(c2ncccn2)CC1 | -5.92
5 | N#Cc1ccc(Oc2cccc3cccnc23)c([N+](=O)[O-])c1 | -79.1
6 | CCOc1ccc(S(=O)(=O)NC(Cc2cnc[nH]2)C(=O)O)cc1 (stereo not drawn) | 18.5
7 | O=C(Cc1ccccc1)Nc1scc(-c2ccccc2)c1C(=O)N1CCOCC1 | -57.4
8 | COc1ccc(C)cc1S(=O)(=O)N(CC(=O)NCc1ccc(Cl)cc1)Cc1ccccc1 | 8.35
9 | Cc1csc(NC(=O)c2ccc3c(c2)OCO3)n1 | -0.0676
10 | Cc1cc(C)cc(NC(=O)N2CCCC2C(=O)Nc2ccc(-n3cnnn3)cc2)c1 (stereo not drawn) | -54.1
11 | C[C@@H](CSc1ccccc1)CN1CC[C@H](NC(=O)OCc2ccccc2)CCC1=O | -44.2
12 | Cc1cc(NC(=O)CSCC(=O)Nc2ccccc2Oc2ccccc2)no1 | -8.79
13 | CC(C)(C)OC(=O)NCCc1nnc(S(=O)(=O)Cc2ccc(Cl)cc2Cl)o1 | -5.97
14 | CCOC(=O)C1CCN(C(=O)CN2C(=O)c3ccccc3Sc3ncccc32)CC1 | 6.06
15 | COc1ccc(CN2CC(=O)N(c3ccc(C)c(C)c3)C2=S)cc1OC | 12.2
16 | COc1ccccc1N1CCN(C(=O)Nc2cccc(C)c2)CC1 | -3.99
17 | CCCC(C)C1(CC)C(=O)NC(=Nc2ccc(F)cc2)NC1=O (stereo not drawn) | 17.5
18 | Cc1ccc(C(=O)N2CCN(C(=O)c3ccco3)CC2)cc1NC(=O)c1ccco1 | -44.1
19 | CC(C)(C)c1ccc(C(=O)NNc2ccc(F)cc2F)cc1 | 9.96
20 | CC(C)(C)NCCOCCOc1ccc(Cl)cc1C(C)(C)C.O=C(O)C(=O)O | 0.207
21 | CC(=O)Nc1cccc(NC(=O)CSc2nccn2Cc2ccc(F)cc2)c1 | 0.742

Row | SMILES | hERG current change (%, negative = inhibition) at 10uM [%]
22 | CC(C)c1cc(C(=O)O)n(-c2ccccc2)n1 | 12.1
23 | CCS(=O)(=O)NCC(c1cccnc1)N1CCN(c2ccccc2F)CC1 (stereo not drawn) | -3.19
24 | CN1CCN(C(=O)C2CCCN(S(=O)(=O)c3ccc(Cl)cc3)C2)CC1 (stereo not drawn) | -18.8
25 | C[C@@H](NC(=O)c1[nH]cnc1C(=O)Nc1nccs1)c1ccccc1 | -3.32
26 | COc1ccc(CN2CCC(n3nccc3NC(=O)CCOc3ccccc3)CC2)cc1C | -68.7
27 | O=C(C[n+]1ccccc1)N1c2ccccc2Sc2ccccc21.[Cl-] | 20.7
28 | CCCNC(=O)NC(=O)COC(=O)c1cccc(NS(=O)(=O)c2ccc(F)c(F)c2)c1 | -12
29 | CCN1CCN(c2cc(C)c3cc(NC(=S)N4CCCC(C)C4)ccc3n2)CC1 (stereo not drawn) | -51.3
30 | CCn1c(SCC(=O)Nc2cccc(C)c2)nc2nc3c(cc2c1=O)COC(C)(C)C3 | -23.1
31 | COc1ccc(N2C3=[N+](CC2(C)O)c2ccccc2CC3)cc1.[Br-] (stereo not drawn) | -44.3
32 | CCOc1ccc2[nH]c3c(NCCO)ncnc3c2c1 | 23.1
33 | O=C(CCN1C(=O)/C(=C/c2ccc(F)cc2)SC1=S)NC1C=CS(=O)(=O)C1 (stereo not drawn) | -15.2
34 | CCC1CN(C(=O)NCc2ccc(F)cc2)c2cc(Cl)ccc2O1 (stereo not drawn) | 12.5
35 | CC(C)CNC(=S)N1CCC(Cc2ccccc2)CC1 | -40.1
36 | CN(C)S(=O)(=O)c1ccc2nnn(OCC(=O)NC34CC5CC(CC(C5)C3)C4)c2c1 | -51.7
37 | CN1CCN(c2ccc([N+](=O)[O-])c(NCC3CCCO3)c2)CC1.Cl (stereo not drawn) | -41.4
38 | O=C(CCc1ccccc1Cl)Nc1ccc(S(=O)(=O)N2CCOCC2)cc1 | -4.49
39 | CCOC(=O)c1c(C)[nH]c(C)c1S(=O)(=O)N(C)CC(=O)Nc1ccccc1OC | -60
40 | CCC(=Nc1ccccc1N)c1c(O)[nH]c(=O)[nH]c1=O | 18.5
41 | O=C(CCCc1ccccc1)Nc1ccnn1C1CCN(Cc2ccccc2F)CC1 | -49
42 | Cc1ccc2[nH]c(O)c(N=NC(N)=S)c2c1 | 19.3

Row | SMILES | hERG current change (%, negative = inhibition) at 10uM [%]
43 | O=C(C1=C[C@@H](c2coc3ccccc3c2=O)C[C@@H](OCc2ccc(CO)cc2)O1)N1CCOCC1 | -24.7
44 | C[C@@H]1CN(C2CCN(Cc3nc(C(c4ccccc4)c4ccccc4)no3)CC2)C[C@H](C)O1 | -38.6
45 | CCCCn1c(SCC(=O)NCc2ccccc2)nc2ccc(N3CCOCC3)cc2c1=O | -13.9
46 | Cc1ccccc1C(=O)Oc1ccc2ccc(O)cc2c1 | 14.5
47 | O=C(COC(=O)C1=COCCO1)Nc1ccc(F)c(F)c1 | -1.21
48 | Cc1cn(C)c(=O)n(C)c1=O | 4.46
49 | CCOC(=O)N1CCN(S(=O)(=O)c2ccc(C(=O)N(CCCN(C)C)c3nc4ccc(OC)cc4s3)cc2)CC1.Cl | -73.5
50 | O=C(NC1CCCc2ccccc21)c1ccccc1 (stereo not drawn) | 3.92
51 | O=C(CN1CCN(Cc2ccc(Cl)cc2)CC1)N/N=C/c1cccc(F)c1 | -69.2
52 | N#C/C(=C/c1ccc(F)cc1)S(=O)(=O)c1ccccc1 | 21.3
53 | Cc1ccc(S(=O)(=O)Cc2ccc(C(=O)N3CCc4ccccc4C3)o2)cc1 | -62.2
54 | O=C(CN1CCN(Cc2ccccc2)CC1)Nc1ccc(Cl)cn1 | -74.5
55 | NC(=O)c1ncc(C(F)(F)F)cc1Oc1ccc(C(F)(F)F)cc1 | 24.9
56 | COc1ccc(CNC/C=C/c2ccccc2)cc1.Cl | -42.2
57 | O=P(c1ccccc1)(c1ccccc1)c1nc(-c2ccc(Cl)cc2)oc1N1CCOCC1 | -74.1
58 | Cc1ccc(N2CC(C(=O)Nc3ccc(S(=O)(=O)Nc4nccc(C)n4)cc3)CC2=O)cc1 (stereo not drawn) | 3.17
59 | COc1cccc(N2CCN(C(=O)Nc3ccc4c(c3)NC(=O)CO4)CC2)c1 | -75.8
60 | CCOC(=O)NC(=O)CSc1nc2ccc(C)cc2[nH]1 | 8.02
61 | O=C(CCCN1C(=O)CCC1=O)Nc1ccc(Cl)c(C(F)(F)F)c1 | -18.8
62 | CCN1CCN(c2ccc(S(=O)(=O)N3CCCCC3)cc2NC(=O)c2ccc(OC(F)F)cc2)CC1 | -57.2
63 | OC1(c2ccc(Cl)cc2)CCN(Cc2nc(-c3cnccn3)no2)CC1 | -1.35

Row | SMILES | hERG current change (%, negative = inhibition) at 10uM [%]
64 | O=C(NCc1ccc(Cl)cc1)NCC(F)(F)F | 7
65 | COc1ccc(-n2ncc(C(=O)N3CCN(c4ccc(F)cc4)CC3)c2C)cc1 | -22.6
66 | Cc1ccc(C(=O)NCC(c2ccco2)N2CCc3ccccc32)cc1 (stereo not drawn) | -13
67 | O=C(C1CCCO1)N1CCc2ccccc21 (stereo not drawn) | 17.1
68 | COc1cccc(C=NCC(C)N=Cc2cccc(OC)c2O)c1O (stereo not drawn) | 3.33
69 | Cc1ccc(-c2noc(CCC(=O)NCCN3CCOCC3)n2)cc1 | 4.65
70 | CC(C)(C)c1nnc(NC(=O)NS(=O)(=O)c2ccccc2)s1 | 19.7
71 | C/C(CCN1CCc2nc(-c3ccccc3)c(-c3ccccc3)cc2C1)=N\O[C@@H](C)c1cc(-c2c(C)cc(C)cc2C)no1 | 4.08
72 | Nc1nc2ncc(C(=O)c3cc(F)ccc3O)cc2s1 | -0.22
73 | CCN1CCN(c2ccc(S(=O)(=O)N3CCCCC3)cc2NC(=O)/C=C/c2cccc(OC)c2OC)CC1 | -18.9
74 | CC(C)Cn1c(N)c(C(=O)COC(=O)Cc2cccs2)c(=O)n(C)c1=O | -51.7
75 | O=C(NCCc1ccccc1)c1cc(-c2ccccc2)c(N2CCOCC2)s1 | 3.07
76 | CCCCCC(=O)Nc1ccc2oc(-c3cccnc3)nc2c1 | -6.74
77 | CCOc1ccc(CNC(=O)CN2C(=O)C(c3ccccc3)Oc3cccnc32)cc1 (stereo not drawn) | -3.6
78 | COc1cc(OC)cc(C(=O)OCC(=O)NCc2ccco2)c1 | 2.94
79 | Fc1ccc(CN2CCCCCCC2)cc1F | -24
80 | COC(=O)c1[nH]c2ccccc2c1NC(=O)C(C)N1CC(C)OC(C)C1 (stereo not drawn) | 5.31
81 | COc1cccc(N(CC(=O)NCC2CCCO2)C(=O)CNS(=O)(=O)c2ccccc2)c1 (stereo not drawn) | 23.1
82 | O=C1c2ccccc2NC(c2ccccc2)N1Cc1ccccc1 (stereo not drawn) | -35.2
83 | O=C(C1=C[C@H](c2ccccc2)C[C@H](OCCCCO)O1)N1CCN(Cc2ccccc2)CC1 | -38.9
84 | O=C1c2ccccc2C(=O)N1Cc1ccccc1F | 13
